Measurements as given in PubChem BioAssay (NCATS).
Where “and” joins values, the source holds several entries; their conditions need not be identical. Identical values can stand only once. Inconclusive results are not listed. Calls of active or inactive are those of the source. Unless noted, the call rests on the fitted dose curve; in most records, active means well fitted curve in the direction sought with a large enough effect; inconclusive means small, poorly fitted or top-dose-only effect, or another doubt; inactive means no such curve, though single readings can be large; an effect the other way counts as inactive or inconclusive.

Experiments:
[1] = qHTS for differential inhibitors of proliferation of Plasmodium falciparum line W2 (AID 1883); conditions: Potency: Plasmodium falciparum W2 proliferation inhibition; series mostly up to 28.7 µM;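 further: potency means the concentration at half of the fitted maximal effect; parasites grown with compound for 72 h before lysis and staining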
[2] = Nrf2 qHTS screen for inhibitors: Validation (AID 493153; active means well fitted inhibition curve with a large enough effect in the main read-out, with a control signal flat, not every such curve was filed as active; further: potency means the concentration at half of the fitted maximal effect); conditions: A549 ARE-Fluc reporter, 18-24 h; Potency: luciferase luminescence; viability change: measured here: cytotoxicity max response; luciferase luminescence, at 46.1 µM (top of the series)
How it was run: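 In this counterscreened reporter format, each well gives two signals: CellTiter-Fluor fluorescence for cytotoxicity and ARE-luciferase luminescence for Nrf2 function. A549 ARE_Fluc cells in 5% FBS OPTI-MEM were exposed to compound titrations for 18-24 h.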

[3] = Cell Viability - N2a (AID 540); conditions: N2a mouse neuroblastoma cell viability; at 92.2 µM (top of the series);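 further: cells exposed to compound for 40 h at 37 °C; plate controls were DMSO alone for no effect and tamoxifen control for full effect; nearly all actives have a fitted effect of over 45% in size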
How it was run: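 In this qHTS cytotoxicity screen, ATP-dependent luciferase luminescence reports viable N2a cells after a 40 hr compound exposure in complete culture medium. Potencies are AC50 values from standard Hill equation fits.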

[4] = Cell Viability - NIH 3T3 (AID 541); conditions: NIH 3T3 cell viability, qHTS; at 92.2 µM (top of the series);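 further: cells exposed to compound for 40 hours; plate controls were DMSO alone for no effect and tamoxifen positive control for full effect; nearly all actives have a fitted effect of over 25% in size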
How it was run: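 In this cytotoxicity screen, acute toxicity is scored as an ATP drop measured by CellTiter-Glo in NIH 3T3 fibroblasts following a 40 hr, 37 °C incubation with compound.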

[5] = Cell Viability - Renal Proximal Tubule (AID 545); conditions: renal proximal tubule cells viability; series mostly up to 91.7 µM;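 further: cells exposed to compound for 40 hours; nearly all actives have a fitted effect of over 40% in size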
How it was run: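 Rat kidney proximal tubule cells, freshly isolated; 1000 cells/well, 5 hr settle, compound 40 hr 37 °C. CellTiter-Glo 20 min RT, luminescence read. AC50 by standard Hill fit.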

[6] = Cellular Toxicity (caspase-3) Jurkat (AID 655); conditions: Jurkat caspase-3 activation, luminescence, DMSO = 0%, tamoxifen = 100%; series mostly up to 92.2 µM;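 further: cells exposed to compound for 16 h at 37 °C before reading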
How it was run: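 Luminescent caspase-3/7 readout (aminoluciferin substrate cleavage) in human T-cell leukemia Jurkat cells after 16 hr compound exposure. Concentration-response normalized to DMSO and 100 uM tamoxifen; AC50 by standard Hill equation.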

[7] = Cellular Toxicity (caspase-3) Mesangial (AID 660); conditions: mesangial cells, normalized: DMSO 0%, 100 µM tamoxifen 100%; series mostly up to 91.7 µM;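 further: combined caspase 3 and 7 activity read by Caspase-Glo luminescence; cells exposed to compound for 16 h before the caspase read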
How it was run: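 AC50 values come from Hill-equation fits of caspase 3/7 activation, measured as Caspase-Glo luminescence in human glomerular mesangial cells exposed to compound for 16 h at 37 °C; 100% set by 100 uM tamoxifen.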

[8] = Cell Viability - LYMP2-001 (AID 921); conditions: LYMP2-001 lymphoblastoid cell viability; series mostly up to 92.2 µM;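 further: cells exposed to compound for 24 h at 37 °C; 0% = DMSO only and full inhibition = tetraoctylammonium bromide control wells; nearly all actives have a fitted effect of over 70% in size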
How it was run: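 CellTiter-Glo luminescence (intracellular ATP) after 24 hr compound exposure at 37 C, 2500 lymphoblastoid cells/well in complete medium. AC50 fitted with standard Hill equation; tetraoctylammonium bromide positive control.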

[9] = Cell Viability - LYMP2-010 (AID 981); conditions: LYMP2-010 lymphoblastoid cell viability, qHTS; series mostly up to 92.2 µM; further: nearly all actives have a fitted effect of over 55% in size; further: potency means the concentration at half of the fitted maximal effect
How it was run: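 This 24 hr viability screen uses LYMP2-010 lymphoblastoid cells, quantifies ATP via luciferase luminescence, and derives AC50 from Hill fits of qHTS concentration-response data.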

[10] = Cell Viability - LYMP2-026 (AID 989); conditions: LYMP2-026 lymphoblastoid cell viability, qHTS; series mostly up to 92.2 µM;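 further: cells exposed to compound for 24 h at 37 °C; on the % scale 0 is the no-effect control and ±100 the full control effect; nearly all actives have a fitted effect of over 50% in size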
How it was run: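 Acute toxicity screen in complete culture medium, with 24 hr compound exposure at 37 C. Viability read as cellular ATP via luciferase reaction, with tetraoctylammonium bromide (6.4pM to 92 uM) as positive control.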

[11] = Cell Viability - LYMP1-002 - Assay at 24 hr (AID 993); conditions: LYMP1-002 lymphoblastoid cells viability; series mostly up to 92.2 µM; further: on the % scale 0 is the no-effect control and ±100 the full control effect
How it was run: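 Viability was judged from intracellular ATP using a luciferase read-out, following a 24-hour compound incubation at 37 C of lymphoblastoid cells seeded at 2500 per well. Concentration-response data were fitted to the Hill equation for AC50.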

[12] = Cell Viability - LYMP1-002 - Assay at 40 hr (AID 994); conditions: LYMP1-002 lymphoblastoid cell viability; series mostly up to 92.2 µM; further: nearly all actives have a fitted effect of over 60% in size; further: potency means the concentration at half of the fitted maximal effect
How it was run: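 Concentration-dependent ATP loss after 40 hr treatment at 37 C defined toxicity; AC50 values were obtained by fitting the standard Hill equation.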

[13] = qHTS Assay for Identification of Small Molecule Inducers of Hypoxia Response (AID 2120; active means well fitted curve in the direction sought with a large enough effect in the signal ratio, with a control signal flat, not every such curve was filed as active; the % refers to the signal ratio; further: 0% is about no effect); conditions: hypoxia response reporter cells, beta-lactamase ratio readout; series mostly up to 104 µM
How it was run: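 HRE-bla ME-180, 2500 cells/well, 0.5% dialyzed FBS medium; cpd titration, 17 h 37 degrees C; CCF4 2.5 h RT; Ex 405, Em 460/530 ratio -> %Activity, AC50.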

[14] = biological target: Glucocorticoid receptor (Homo sapiens) (UniProt P04150); test: qHTS assay for small molecule antagonists of glucocorticoid receptor signaling (AID 588533; active means well fitted inhibition curve with a large enough effect in the signal ratio, with a control signal flat, not every such curve was filed as active; the % refers to the signal ratio;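 further: cells stimulated with 2 nM dexamethasone as agonist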; further: potency means the concentration at half of the fitted maximal effect); conditions: HeLa MMTV-bla, GRE beta-lactamase ratio, antagonist mode, 18 h; series mostly up to 76.8 µM
Chain of Glucocorticoid receptor (Homo sapiens) (P04150 whole entry, looked up): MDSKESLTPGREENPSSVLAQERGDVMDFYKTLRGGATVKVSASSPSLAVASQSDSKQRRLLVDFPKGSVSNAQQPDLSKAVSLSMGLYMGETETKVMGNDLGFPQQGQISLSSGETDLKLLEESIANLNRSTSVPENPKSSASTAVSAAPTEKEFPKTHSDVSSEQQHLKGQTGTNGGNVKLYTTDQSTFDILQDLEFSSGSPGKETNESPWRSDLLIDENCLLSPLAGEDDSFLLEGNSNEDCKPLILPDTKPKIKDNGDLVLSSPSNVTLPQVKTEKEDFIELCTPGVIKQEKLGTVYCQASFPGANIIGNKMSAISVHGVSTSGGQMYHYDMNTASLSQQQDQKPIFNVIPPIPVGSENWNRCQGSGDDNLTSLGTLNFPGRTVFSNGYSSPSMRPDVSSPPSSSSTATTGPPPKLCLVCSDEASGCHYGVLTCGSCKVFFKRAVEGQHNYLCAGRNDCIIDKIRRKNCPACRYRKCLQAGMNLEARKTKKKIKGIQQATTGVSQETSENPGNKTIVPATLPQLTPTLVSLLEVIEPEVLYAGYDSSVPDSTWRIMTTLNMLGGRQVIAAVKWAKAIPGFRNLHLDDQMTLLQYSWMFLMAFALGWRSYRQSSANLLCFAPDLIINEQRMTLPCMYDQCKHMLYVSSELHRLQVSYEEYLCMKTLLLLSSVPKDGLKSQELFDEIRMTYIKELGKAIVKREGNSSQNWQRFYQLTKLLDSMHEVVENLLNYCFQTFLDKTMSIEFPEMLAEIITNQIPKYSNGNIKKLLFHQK
How it was run: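 Antagonist-mode qHTS: compound titrations added to GRE-bla HeLa cells, then dexamethasone 2 nM final; 18 h, 37 C. CCF4 FRET fluorescence normalized to dexamethasone and DMSO; IC50 from Hill fit.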

[15] = biological target: Peroxisome proliferator-activated receptor gamma (Homo sapiens) (UniProt P37231); test: qHTS assay for small molecule agonists of peroxisome proliferator-activated receptor gamma signaling (AID 588536; active means well fitted curve in the direction sought with a large enough effect in the signal ratio, with a control signal flat, not every such curve was filed as active; the % refers to the signal ratio;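 further: 0% = DMSO basal wells and 100% = rosiglitazone at 2 µM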); conditions: HEK293 PPARg-UAS-bla, beta-lactamase ratio, 16 h, percent of rosiglitazone response, DMSO as zero; series mostly up to 76.7 µM
Chain of Peroxisome proliferator-activated receptor gamma (Homo sapiens) (P37231 whole entry, looked up): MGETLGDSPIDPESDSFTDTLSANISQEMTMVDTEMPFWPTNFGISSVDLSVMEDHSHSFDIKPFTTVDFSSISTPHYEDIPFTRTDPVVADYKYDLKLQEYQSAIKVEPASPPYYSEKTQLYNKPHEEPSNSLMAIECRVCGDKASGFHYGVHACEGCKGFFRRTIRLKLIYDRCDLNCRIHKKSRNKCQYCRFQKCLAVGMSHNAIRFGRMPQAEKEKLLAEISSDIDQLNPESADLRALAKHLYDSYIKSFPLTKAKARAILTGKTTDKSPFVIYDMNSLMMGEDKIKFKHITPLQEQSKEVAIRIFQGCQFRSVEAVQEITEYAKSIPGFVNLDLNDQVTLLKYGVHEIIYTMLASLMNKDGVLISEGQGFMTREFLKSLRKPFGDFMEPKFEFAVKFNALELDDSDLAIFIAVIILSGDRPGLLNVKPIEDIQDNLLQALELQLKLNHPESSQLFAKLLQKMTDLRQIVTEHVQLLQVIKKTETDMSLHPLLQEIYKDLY
How it was run: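 Using GeneBLAzer HEK293 cells, response was quantified by CCF4 fluorescence and normalized between basal DMSO (0%) and rosiglitazone 2 uM (100%); curves yielded half-maximal stimulation concentration and efficacy.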

[16] = qHTS assay for small molecule antagonists of retinoid X receptor alpha signaling (AID 588546; active means well fitted inhibition curve with a large enough effect in the signal ratio, with a control signal flat, not every such curve was filed as active; the % refers to the signal ratio;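 further: cells stimulated with 9-cis-retinoic acid as agonist; on the % scale 0 is the no-effect control and ±100 the full control effect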); conditions: HEK293T RXRa-UAS-bla, beta-lactamase ratio, antagonist mode; measured here: W530 green channel, cytotoxicity proxy
How it was run: (§1)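 Beta-lactamase reporter inhibition, read as CCF4 fluorescence ratio (ex 405, em 460/530 nm) after 2 h at RT. HEK293T UAS-bla cells, 2500/well, were stimulated with 9-cis-RA at 500 or 100 nM final alongside test compound for 18 h at 37 C.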

[17] = biological target: Retinoic acid receptor RXR-alpha (Homo sapiens) (UniProt P19793); test: as above; conditions: HEK293T RXRa-UAS-bla, beta-lactamase ratio, antagonist mode
Chain of Retinoic acid receptor RXR-alpha (Homo sapiens) (P19793 whole entry, looked up): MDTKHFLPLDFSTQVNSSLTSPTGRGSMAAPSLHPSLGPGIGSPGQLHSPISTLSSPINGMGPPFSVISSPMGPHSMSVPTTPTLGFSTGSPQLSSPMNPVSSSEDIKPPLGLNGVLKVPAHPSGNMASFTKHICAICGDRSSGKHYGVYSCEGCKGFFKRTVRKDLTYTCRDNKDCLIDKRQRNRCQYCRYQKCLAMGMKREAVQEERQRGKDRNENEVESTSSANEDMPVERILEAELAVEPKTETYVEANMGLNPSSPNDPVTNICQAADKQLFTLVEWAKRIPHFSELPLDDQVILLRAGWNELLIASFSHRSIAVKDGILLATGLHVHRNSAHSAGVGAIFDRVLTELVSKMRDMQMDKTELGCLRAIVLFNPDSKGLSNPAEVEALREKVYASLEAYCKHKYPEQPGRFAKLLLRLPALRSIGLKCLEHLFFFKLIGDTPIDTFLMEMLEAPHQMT
How it was run: as §1

[18] = qHTS assay for small molecule disruptors of the mitochondrial membrane potential - 1 hr assay (AID 651754; calls by dose curve; further: nearly all actives have a fitted effect of over 35% in size; further: potency means the concentration at half of the fitted maximal effect); conditions: series mostly up to 92.2 µM
How it was run: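 In this qHTS format, a 1 hr compound treatment of HepG2 cells precedes Mito-MPS staining, and membrane potential is judged from aggregate (red) against monomer (green) fluorescence intensity.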

[19] = biological target: Tumor necrosis factor (Homo sapiens) (UniProt P01375); test: qHTS assay to identify small molecules that stimulate Tumor Necrosis Factor-alpha (TNF-alpha) secretion (AID 651757; active means well fitted curve in the direction sought with a large enough effect in the signal ratio; the % refers to the signal ratio; further: 0% is about no effect); conditions: Human cells, HTRF 665/615 ratio; series mostly up to 92.2 µM
Chain of Tumor necrosis factor (Homo sapiens) (P01375 whole entry, looked up): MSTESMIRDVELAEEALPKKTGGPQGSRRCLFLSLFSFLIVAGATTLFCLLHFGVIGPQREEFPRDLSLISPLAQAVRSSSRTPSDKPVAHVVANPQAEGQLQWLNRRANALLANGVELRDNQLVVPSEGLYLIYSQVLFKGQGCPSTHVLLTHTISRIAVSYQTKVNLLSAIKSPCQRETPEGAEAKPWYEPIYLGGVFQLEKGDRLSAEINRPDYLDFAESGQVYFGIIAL
How it was run: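 Using 3000 THP-1 cells per well, compounds and controls were applied for 17 hrs at 37 C. Detection followed with two labeled anti-TNF-alpha antibodies (cryptate donor, XL665 acceptor) for 3 hr at room temperature, measured by TR-FRET.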

[20] = qHTS assay for small molecule agonists of the antioxidant response element (ARE) signaling pathway measured by Nrf2-dependant transcriptional activity (AID 720636; active means well fitted curve in the direction sought with a large enough effect in the repeat runs; an effect the other way counts as inactive or inconclusive;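 further: HepG2 cells with an ARE-driven luciferase reporter; % of control where 0% means no effect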); conditions: ARE-luc HepG2, Nrf2 luciferase reporter, 16 h; series mostly up to 92.4 µM
How it was run: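 In HepG2 cells engineered with an Nrf2-responsive luciferase gene, ARE induction was quantified as luminescence after 16 hr compound treatment at 37 C.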

Nc1nc2ccc(Cl)cc2c2nc(-c3ccco3)nn12
inactive: Potency [2]
active: Potency [1] 11.2 µM
11.1%: viability change [2]

N#C/C(=C\c1ccc(O)c(O)c1)C(=O)NCCCNC(=O)/C(C#N)=C/c1ccc(O)c(O)c1
active: Potency [1] 2.24 µM

CC(=O)/C=C/c1ccccc1
inactive: activity change, negative = cytotoxicity [3] -5.72% | outcome [5] | outcome [6] | outcome [7] | outcome [8] | Potency [9] | outcome [10] | outcome [11] | Potency [12] | outcome [13] | Potency [14] | outcome [15] | max response [17] 11.5% | Potency [18] | outcome [19] | Potency [20]
active: activity change, negative = cytotoxicity [4] -123%
-5.45%: max response [16]

CCOC(=O)c1ccccc1N
inactive: activity change, negative = cytotoxicity [3] 3.3% | activity change, negative = cytotoxicity [4] -0.518% | outcome [5] | outcome [6] | outcome [7] | outcome [8] | Potency [9] | outcome [10] | outcome [11] | Potency [12] | outcome [13] | Potency [14] | outcome [15] | max response [17] 10.1% | Potency [18] | outcome [19] | Potency [20]
-2.66%: max response [16]

Oc1ccccc1Cl
-10.5%: max response [16]
inactive: activity change, negative = cytotoxicity [3] -11.6% | activity change, negative = cytotoxicity [4] -20.7% | outcome [5] | outcome [6] | outcome [7] | outcome [8] | Potency [9] | outcome [10] | outcome [11] | Potency [12] | outcome [13] | Potency [14] | outcome [15] | max response [17] 10.4% | Potency [18] | outcome [19] | Potency [20]

c1ccc(Nc2ccc3ccccc3c2)cc1
inactive: activity change, negative = cytotoxicity [4] -27% | outcome [6] | outcome [8] | Potency [9] | outcome [10] | outcome [11] | Potency [12] | outcome [13] | Potency [14] | outcome [15] | max response [17] 4.38% and -18.9%
-7.73% and -2.18%: max response [16]
active: Potency [18] 37.6 µM

CC(C)COC(=O)c1ccccc1C(=O)OCC(C)C
-12.2%: max response [16]
inactive: activity change, negative = cytotoxicity [3] -12.6% | activity change, negative = cytotoxicity [4] -26.2% | outcome [5] | outcome [6] | outcome [7] | outcome [8] | Potency [9] | outcome [10] | outcome [11] | Potency [12] | outcome [13] | Potency [14] | outcome [15] | max response [17] 12.8% | Potency [18] | outcome [19] | Potency [20]

COc1cc([C@@H]2c3cc4c(cc3[C@H](O)C3COC(=O)[C@@H]32)OCO4)cc(OC)c1OC (some centres undefined)
active: Potency [1] 11.2 µM

CCCCCCCCCC[Si](C)(C)CCC(=O)NC(Cc1ccc(C)cc1)c1ccccc1 (centres undefined)
active: Potency [1] 3.16 µM

COC1=CC(=O)OC(CCc2ccc3c(c2)OCO3)C1 (centres undefined)
inactive: activity change, negative = cytotoxicity [3] -20.1% | outcome [5] | outcome [7] | outcome [10] | outcome [11] | outcome [13] | outcome [15] | Potency [18] | outcome [19] | Potency [20]

Nc1nc2[nH]c(=O)cnc2c(=O)[nH]1
inactive: Potency [2]
-3.53%: viability change [2]

Oc1ccccc1O
active: Potency [9] 20 µM | Potency [12] 15.8 µM | Potency [1] 10 µM | Potency [14] 35.5 µM

c1ccc2c(c1)-c1cccc3cccc-2c13
inactive: activity change, negative = cytotoxicity [3] -25.7% | activity change, negative = cytotoxicity [4] -24% | outcome [5] | outcome [6] | outcome [7] | outcome [8] | Potency [9] | outcome [10] | outcome [11] | Potency [12] | max response [17] -2.14% | outcome [19] | Potency [20]
-3.55%: max response [16]

CN1[C@@H](CC(=O)c2ccccc2)CCC[C@H]1C[C@H](O)c1ccccc1
active: Potency [1] 3.98 µM

Brc1c(Br)c(Br)c2n[nH]nc2c1Br
active: Potency [2] 18.4 µM
-14.6%: viability change [2]
